Data on 16 molecules can be found in PubChem BioAssay AID463208 (Broad Institute, 2010).

Each structure is given as a SMILES string. Active and inactive are the calls of the source.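 Rule for the calls: active = AC50 at most tenfold above the top tested concentration; inconclusive = flat fit with 30 to 70% activity, or a poor fit; inactive = AC50 over tenfold above the top dose.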

A short description of the assay: inhibition of yeast nuclear histone deacetylase activity – cell lysate, fluorescence, yeast nuclear extract, mechanism study for Sdo1 growth activator project, dose response (AID 463208). The note with it: yeast nuclear extract HDAC activity, fluorogenic substrate.
Usually AC50 stands for the midpoint of the concentration-response curve, whichever way the signal moves. Take `O=C(COC(=O)Cc1cccs1)Nc1ccccc1`: the AC50 is > 50 µM (inactive).
As for `COc1ccc(-c2nc3ccccc3s2)cc1NC(=O)c1ccc(Br)o1`, the AC50 is > 50 µM (inactive).
As for `CCOc1ccc(C(=O)NC(=S)NCc2cccnc2)cc1`, the figure is > 50 µM (inactive); as for `O=C(CCSc1nc(-c2ccco2)cc(C(F)(F)F)n1)NCCc1cccs1`, > 50 µM (inactive).
On to `Cn1c(=O)[nH]c(=O)c2c1nc(Sc1nc3ccccc3[nH]1)n2Cc1ccccc1`, for which the AC50 was > 50 µM (inactive).
As for `Cc1sc(NC(=O)c2ccnn2C)c(C#N)c1-c1ccccc1`, the figure is > 50 µM (inactive).
`CC(=O)N(C1CCCCC1)C1C(=O)C(=O)c2ccccc2C1=O` (stereo unspecified): the AC50 was > 50 µM (inactive).
As to `Cc1ccc(Cn2c(Sc3ncccn3)nc3c2c(=O)[nH]c(=O)n3C)cc1`, the AC50 is > 50 µM (inactive).
On to `COc1ccc(OCC(O)Cn2c(Nc3ccccc3)nc3c2c(=O)n(C)c(=O)n3C)cc1` (stereo unspecified), for which the AC50 is > 50 µM (inactive).
In the case of `CC(C)C(C(=O)Nc1cccnc1)N1C(=O)c2ccccc2C1=O` (stereo unspecified), the AC50 was > 50 µM (inactive).
As for `COc1cc(/C=N/NC(=O)CCC(=O)NCc2ccccc2)cc(OC)c1OC`, the figure is > 50 µM (inactive).
As for `O=C(COC(=O)Cc1ccsc1)Nc1ccccc1`, the figure is > 50 µM (inactive); as for `COc1ccc(-c2c(C)sc(NC(=O)c3ccnn3C)c2C#N)cc1`, > 50 µM (inactive).
Take `O=C(CSc1nc(-c2ccco2)cc(C(F)(F)F)n1)NCc1cccs1`: the AC50 is > 50 µM (inactive).
As for `CC(=O)N(C)C1C(=O)C(=O)c2ccccc2C1=O` (stereo unspecified), the figure is > 50 µM (inactive); as for `Cc1sc(NC(=O)c2ccnn2C)c(C#N)c1-c1ccc(F)cc1`, > 50 µM (inactive).
